We go through six compounds from PubChem BioAssay (NCI).

What all share (assay): NCI-60 one-dose screen, 48 h (100 = growth as untreated, 0 = no growth, -100 = all killed)
Common to all, as to conditions: 10 µM

In test [1] the test system is HCT-15 colon.
For test [2], the system named is HT29 colon.
The subject of test [3] is SNB-75 CNS.
Test [4] has as its system SNB-19 CNS.
In test [5] the test system is U251 CNS.
Test [6] relates to PC-3 prostate.
Test [7] deals with SK-MEL-5 melanoma.
Test [8] concerns UACC-62 melanoma.
The test system of test [9] is LOX IMVI melanoma.
For test [10], the system named is SK-MEL-2 melanoma.
For test [11], the system named is EKVX NSCLC.
Test [12] has as its system SN12C renal.
In test [13] the test system is UO-31 renal.
In test [14] the test system is TK-10 renal.
Test [15] concerns ACHN renal.
The test system of test [16] is CAKI-1 renal.
Test [17] has as its system A498 renal.
Test [18] relates to CCRF-CEM leukemia.
In test [19] the test system is MOLT-4 leukemia.
Test [20] concerns SK-MEL-28 melanoma.

The panel holds about 83,000 compounds, 20% with a hit somewhere; the sample as a whole holds those more often.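 Values shown are percent growth following 48 h exposure of cells in 96-well plates to a single concentration of compound; below 10 was considered active.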 Values without a mark were called inactive. The source made the active and inactive calls.

For `CCNCCCn1c2c(c3cc(OC)c(OC)cc3c1=O)C(=O)c1cc3c(nc1-2)OCO3`, the growth in [1] is -83% (active); in test [2] it was 26.1%; in [3], 56.5%; in test [4], 24.9%; in test [5], 21.7%; in test [6], 43.7%. The growth in test [7] is 22.5%; in [8], -15.3% (active); in test [9] it was -97.9% (active); in test [10], 125%; in test [11], 76.6%; in test [12], -89.2% (active). The growth in test [13] is -97.8% (active); in test [14] it was 98.3%; in [15], 2.02% (active); in [16], 7.87% (active); in test [17] it was 87.1%; in test [18], 0.158% (active). Besides, the growth in test [19] is -14.2% (active).
On to `CCOP(=O)(OCC)O[C@H]1CCC(=O)[C@@H]2[C@H]1[C@H]1C[C@@H]3[C@@]4(C)CCCC(C)(C(=O)OC)[C@@H]4CC[C@@]23C=C1C(C)C` (some centres not stated), for which the growth in test [1] is 49.8%; in test [2], 42.5%; in test [3], 100%; in test [4], 68.1%; in test [5] it was 42.1%; in test [6], 23.5%. Further, the growth in [7] is 18.1%; in [8] it was 46.1%; in test [9] it was 62.4%; in [10] it was 71.3%; in test [11], 41.5%; in test [12] it was 65.4%. Also, the growth was 53.5% in test [13]; 83.2% in test [14]; 65.2% in test [15]; 63.2% in test [16]; 91.1% in test [17]; 55.1% in test [18]. Further, the growth in [19] was 30%.
On to `Cc1ccc(CSc2nc(Cl)c(C#N)c(-c3ccc(F)cc3)n2)cc1`, for which the growth is 54.4% in test [1]; 38.4% in test [2]; 126% in test [3]; 89.3% in test [4]; 68.8% in test [5]; 42.6% in [6]. The growth was 77.6% in test [7]; 77.2% in test [8]; 85.8% in test [9]; 93.9% in [20]; 79.6% in test [11]; 70.2% in test [12]. Also, the growth was 67.9% in test [13]; 91.7% in test [14]; 85.4% in [15]; 67.1% in test [16]; 91.6% in test [17]; 67.7% in test [18]. Moreover, the growth in test [19] is 61.9%.
Regarding `Cc1ccc(/C=C/C(=O)c2ccc(S(=O)(=O)NCCNc3nc(Nc4ccc(F)cc4)nc(N(C)C)n3)cc2)cc1`, the growth in [1] was -46.4% (active); in test [2], -55.6% (active); in [3], 81.3%; in test [4], 44.7%; in test [5], -57.3% (active); in [6], 12.3%. Moreover, the growth in test [7] is 29.4%; in test [8], 32.5%; in [9], -100% (active); in test [20], 40.5%; in [11] it was 30.7%; in test [12], -83.9% (active). The growth in test [14] was 100%; in test [15] it was 11.9%; in [16], 29.3%; in test [17], 37.3%; in test [18], 17.6%; in test [19], 10.1%.
As to `COc1ccc(-c2nc(-c3ccccc3)c(-c3ccccc3)n2-c2ccc(S(=O)(=O)Nc3ncccn3)cc2)cc1OC`, the growth was 53.6% in test [1]; 96.2% in test [2]; 88.5% in test [3]; 74.9% in [4]; 71.8% in test [5]; 63.7% in [6]. Also, the growth in test [7] is 65.7%; in test [8] it was 83.6%; in [9] it was 65.2%; in [20], 92.3%; in test [11] it was 63.6%; in test [12], 76.3%. For the same compound, the growth in test [13] was 51.7%; in test [14], 91.8%; in test [15], 82.6%; in [16] it was 76.5%; in test [17] it was 55%; in [18], 69%. Further, the growth in [19] was 70.5%.
Take `COc1ccc2nc(Cl)c(-c3cc(-c4ccccc4)nc(=O)[nH]3)cc2c1`: the growth in test [1] was 0.676% (active); in test [2], 32.2%; in test [3], 70.1%; in test [4], 31.5%; in test [5], 12.6%; in [6], 48.8%. Moreover, the growth in test [7] is 74.2%; in test [8], 66.8%; in test [9], -46.4% (active); in test [20], 97.7%; in test [11], 73.3%; in test [12] it was 42.9%. In addition, the growth in [14] was 96.9%; in [15] it was 79%; in test [16] it was 74.2%; in test [17], 104%; in test [18], 16.4%; in test [19], -11.4% (active).
